Records with an inconclusive call do not appear. The source made the active and inactive calls. The call rests on the fitted dose curve; in most records, active means well fitted inhibition curve with a large enough effect; inconclusive means small, poorly fitted or top-dose-only effect; inactive means flat fitted curve, though single readings scatter.
Key:
Assay in all cases: Cytotoxic Profiling of Annotated Libraries Using Quantitative High-Throughput Screening (AID 1296008); further: nearly all actives have a fitted effect of over 60% in size
Conditions in all cases: Five cell lines viability, CellTiter-Glo ATP luminescence, 48-72 h; max response: hits give low values
CRL-7250 = normal cell line; test system: CRL-7250
Method in brief: (§1)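 Compounds were pin-transferred onto cells and incubated 48 or 72 hr at 37 degree Celsius, 95% humidity. CellTiter-Glo was added, plates sat 10 min at room temperature, then ATP-coupled luminescence was imaged as the viability read-out.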

HEK293 = test system: HEK293
Method in brief: as §1

HaCat = test system: HaCat
Method in brief: as §1

KB-3-1 = test system: KB-3-1
Method in brief: as §1

NIH3T3 = test system: NIH3T3
Method in brief: as §1

Measured: max response
On the % scale 0 is the no-effect control and ±100 the full control effect.

Cc1ccccc1-n1nc(-c2c(-c3ccc(F)cc3)nn3c2NC[C@@H](CO)C3)ccc1=O
inactive: CRL-7250 1.82% | HEK293 -7.72% | HaCat | KB-3-1 1.64% | NIH3T3

CC1OC(OC2CCC3(C)C(CCC4(C)C3C=CC35OCC6(CCC(C)(C)CC63)CCC45C)C2(C)CO)C(OC2OC(CO)C(O)C(O)C2O)C(O)C1OC1OC(CO)C(O)C(O)C1O (stereo not given)
inactive: CRL-7250 -0.103% | HEK293 -1.62% | HaCat | KB-3-1 | NIH3T3

NC(=O)C(O[C@@H]1O[C@H](CO[C@@H]2O[C@H](CO)[C@@H](O)[C@H](O)[C@H]2O)[C@@H](O)[C@H](O)[C@H]1O)c1ccccc1 (stereo not given in full)
inactive: CRL-7250 | HEK293 -77.8% | HaCat | KB-3-1 4.92% | NIH3T3 4.15%

CCN(CCN(C)C)C(=O)CNCc1cc(C(N)=O)ccn1
inactive: CRL-7250 | HEK293 1.94% | HaCat | KB-3-1 7.84% | NIH3T3

COc1cc(C2Oc3c(OC)cc(/C=C/C(=O)OC4CC(O)(C(=O)O)CC(O)C4O)cc3C2CO)ccc1O (stereo not given)
inactive: CRL-7250 -7.61% | HEK293 1.22% | HaCat | KB-3-1 9.01% | NIH3T3

C[C@@H]1O[C@@H](O[C@H]2[C@H](OC(=O)[C@]34CCC(C)(C)C[C@H]3C3=CCC5[C@@]6(C)C[C@@H](O)[C@@H](O[C@@H]7O[C@H](CO)[C@@H](O)[C@H](O)[C@H]7O)[C@@](C)(CO)C6[C@H](O)C[C@@]5(C)[C@]3(C)CC4)OC[C@H](O)[C@@H]2O)[C@H](O)[C@H](O[C@@H]2OC[C@](O)(CO)[C@H]2O)[C@H]1O[C@@H]1OC[C@@H](O)[C@H](O[C@H]2O[C@H](C)[C@@H](O)[C@H](O)[C@@H]2O)[C@H]1O (stereo not given in full)
inactive: CRL-7250 | HEK293 4.64% | HaCat 2.54% | KB-3-1 | NIH3T3

Fc1ccccc1-c1nc2ccn(Cc3ccc(-c4ccc(C(F)(F)F)cc4C(F)(F)F)nn3)cc-2n1
inactive: CRL-7250 1.68% | HEK293 -5.52% | HaCat | KB-3-1 -0.729% | NIH3T3 -4.04%

Cc1cccc(-c2nn3c(c2-c2ccnc4ccc(C(N)=O)cc24)CCC3)n1
inactive: CRL-7250 1.85% | HEK293 3.73% | HaCat | KB-3-1 | NIH3T3 -5.67%

COc1cc(/C=C/C(=O)O[C@H]2[C@@H]3C=CO[C@@H](O[C@@H]4O[C@H](CO)[C@@H](O)[C@H](O)[C@H]4O)[C@@H]3[C@@]3(CO)O[C@@H]23)ccc1O
inactive: CRL-7250 | HEK293 1.49% | HaCat | KB-3-1 | NIH3T3

CC(C)Oc1ccc(-c2nc(-c3cccc4c3CCC4NCCC(=O)O)no2)cc1C#N (stereo not given)
inactive: CRL-7250 0.795% | HEK293 -10.1% | HaCat | KB-3-1 8.29% | NIH3T3

C[C@]1(C2CCCC2)Cc2cc(OCC(=O)O)c(Cl)c(Cl)c2C1=O
inactive: CRL-7250 3.09% | HEK293 3.25% | HaCat | KB-3-1 | NIH3T3 4.03%

CC1(C)CC[C@]2(C(=O)O)CC[C@]3(C)C(=CCC4[C@@]5(C)CC[C@H](O[C@@H]6O[C@H](C(=O)O)[C@@H](O)[C@H](O[C@@H]7O[C@H](CO)[C@H](O)[C@H](O)[C@H]7O)[C@H]6O[C@@H]6O[C@H](CO)[C@@H](O)[C@H](O)[C@H]6O)C(C)(C)C5CC[C@]43C)[C@@H]2C1 (stereo not given in full)
inactive: CRL-7250 3.2% | HEK293 -6.56% | HaCat | KB-3-1 | NIH3T3

NCCCCN(Cc1nc2ccccc2[nH]1)[C@H]1CCCc2cccnc21
inactive: CRL-7250 -5.02% | HEK293 -0.584% | HaCat | KB-3-1 1.94% | NIH3T3

OC[C@H]1O[C@@H](O[C@H]2[C@H](O)[C@@H](CO)O[C@@H](OCc3ccccc3)[C@@H]2O[C@@H]2OC[C@](O)(CO)[C@H]2O)[C@H](O)[C@@H](O)[C@@H]1O
inactive: CRL-7250 -8.44% | HEK293 -1.87% | HaCat | KB-3-1 7.58% | NIH3T3 1.27%

COc1cc(O)cc(C)c1C(=O)O[C@H]1[C@@H](O)[C@@H](n2ccc(=O)[nH]c2=O)O[C@@H]1CO
inactive: CRL-7250 -0.148% | HEK293 -4.61% | HaCat | KB-3-1 -0.769% | NIH3T3

C[C@@]1(C(=O)O)CCC[C@@]2(C)C3=CC[C@H]4C[C@@]3(CC[C@H]12)CC4(O)CO (stereo not given in full)
inactive: CRL-7250 -19% | HEK293 4.94% | HaCat | KB-3-1 | NIH3T3

N#CC1C(=O)N=C(c2cc(Cl)ccc2O)C=C1c1cc(OCc2ccccc2)cc(OCc2ccccc2)c1 (stereo not given)
inactive: CRL-7250 | HEK293 3.52% | HaCat | KB-3-1 | NIH3T3 1.6%

C/C(=C\CC[C@H](CO)[C@@H]1CC[C@]2(C)C3=C(CC[C@@]12C)[C@@]1(C)CCC(=O)C(C)(C)C1CC3)C(=O)O (stereo not given in full)
inactive: CRL-7250 -4.82% | HEK293 -7.09% | HaCat | KB-3-1 6.51% | NIH3T3 -2.55%

COc1cnc(-c2ccc(Cn3c(CC(C)(C)C(=O)O)c(SC(C)(C)C)c4cc(OC[C@@H]5Cc6ccccc6N5C(C)=O)ccc43)cc2)nc1
inactive: CRL-7250 -2.77% | HEK293 -2.16% | HaCat | KB-3-1 -12.4% | NIH3T3 -14.7%

C[C@H]1CCN2C[C@]34C[C@@]5(C(=O)Nc6c5ccc5c6OC=CC(C)(C)O5)C(C)(C)C3C[C@]12C(=O)N4C (stereo not given in full)
inactive: CRL-7250 | HEK293 -13.2% | HaCat | KB-3-1 -2.39% | NIH3T3 3.63%

O=C(Nc1cc(-c2ccccc2)nn1-c1ccccc1)c1ccc([N+](=O)[O-])cc1
inactive: CRL-7250 -6.57% | HEK293 -12.1% | HaCat 1.9% | KB-3-1 -7.82% | NIH3T3

CC[C@H]1OC(=O)[C@H](C)C(=O)[C@H](C)[C@@H](OC2O[C@H](C)C[C@H](N(C)C)[C@H]2O)[C@@H](C)C[C@@H](C)C(=O)/C=C/[C@]1(C)O (stereo not given in full)
inactive: CRL-7250 -0.333% | HEK293 -11.3% | HaCat | KB-3-1 7.73% | NIH3T3

C=C1CC23CC1CCC2C12OC(=O)C(C)(C(O)C(O)C1O)C2C3C(=O)O (stereo not given)
inactive: CRL-7250 -6.36% | HEK293 -2% | HaCat 2.72% | KB-3-1 | NIH3T3

CN1CCN(c2nc(-c3ccc(C(=O)NC4(C(=O)NCC#N)CCCCC4)cc3)cs2)CC1
inactive: CRL-7250 2.74% | HEK293 -8.37% | HaCat 1.43% | KB-3-1 -9.9% | NIH3T3

CC[C@H]1OC(=O)[C@H](C)[C@@H](O[C@H]2C[C@@](C)(OC)[C@@H](O)[C@H](C)O2)C(C)[C@@H](O[C@@H]2O[C@H](C)C[C@H](N(C)C)[C@H]2O)[C@](C)(O)C[C@@H](C)CN(C)[C@H](C)[C@@H](O)[C@]1(C)O (stereo not given in full)
inactive: CRL-7250 -0.571% | HEK293 1.9% | HaCat -11.4% | KB-3-1 -2.18% | NIH3T3

CCOc1nc2c(N)ncnc2n1CC
inactive: CRL-7250 | HEK293 3.9% | HaCat | KB-3-1 5.09% | NIH3T3 3.41%

NC(=O)NCCCC(NC(=O)Cc1ccccc1)C(=O)O (stereo not given)
inactive: CRL-7250 | HEK293 -0.44% | HaCat | KB-3-1 3.03% | NIH3T3 3.99%

C/C=C(/C)C(=O)OC1C(OC(C)=O)C23C(O)OC4(CCC5C6(C)CCC(OC7OC(C(=O)O)C(O)C(OC8OC(CO)C(O)C(O)C8OC8OC(C)C(O)C(O)C8OC8OCC(O)C(O)C8O)C7OC7OC(CO)C(O)C(O)C7O)C(C)(C)C6CCC5(C)C4(C)CC2OC(C)=O)C3CC1(C)C (stereo not given)
inactive: CRL-7250 1.39% | HEK293 | HaCat 1.22% | KB-3-1 4.58% | NIH3T3 -12.1%

COc1cccc(CNc2ccc(S(=O)(=O)Nc3nc4ccccc4s3)cc2)c1O
inactive: CRL-7250 0.252% | HEK293 | HaCat -8.64% | KB-3-1 7.86% | NIH3T3 -2.92%

O=C(O[C@H]1[C@H](Oc2ccc(O)cc2CO)O[C@H](CO)[C@@H](O)[C@@H]1O)c1ccccc1
inactive: CRL-7250 -4.77% | HEK293 -1.69% | HaCat | KB-3-1 | NIH3T3 2.07%

COc1ccc(-n2c(=O)[nH]c3cc(C(=O)NCc4ccc(Cl)cc4)sc3c2=O)nc1OC
inactive: CRL-7250 1.31% | HEK293 2.86% | HaCat -5.79% | KB-3-1 2.11% | NIH3T3

COc1cc(C)c(C(=O)OC2C(C)OC(OC3CCC(C)C4C3C=C(C)C3/C(C)=C\CC/C(C)=C/C5(C)C=C(C(=O)O)C(C)CC56OC(=O)/C(=C(\O)C34C)C6=O)C(O)C2O)c(OC)c1 (stereo not given)
inactive: CRL-7250 | HEK293 -1.11% | HaCat | KB-3-1 -3.91% | NIH3T3

Cc1ccccc1NC(=O)Nc1ccc(CN2C(=O)N([C@@H](CC(C)C)C(=O)N[C@@H](CC(=O)O)c3ccccc3)C(=O)C2(C)C)cc1
inactive: CRL-7250 -13.5% | HEK293 | HaCat 3.16% | KB-3-1 | NIH3T3 -0.819%

CCCC/C=C\CCCCCc1cc(=O)c2ccccc2n1C
inactive: CRL-7250 -5.2% | HEK293 -7.72% | HaCat | KB-3-1 | NIH3T3

COC(O)(CC(C)C)C1Oc2cc(C)[nH]c(=O)c2O1 (stereo not given)
inactive: CRL-7250 | HEK293 0.893% | HaCat | KB-3-1 6.46% | NIH3T3 3.8%

Cc1noc2c1-c1ccccc1C(c1ccc(Cl)cc1)=N[C@H]2CC(N)=O
inactive: CRL-7250 1.75% | HEK293 -4.39% | HaCat | KB-3-1 | NIH3T3 -0.413%

CC(=O)OCC1OC(O[C@H]2CC[C@]34C[C@]35CC(O)[C@]3(C)[C@@H]([C@H](C)CC/C=C(\C)C(=O)O)C(O)C[C@@]3(C)C5CC[C@H]4C2(C)C)C(O)C(O)C1OC1OCC(O)C(O)C1O (stereo not given in full)
inactive: CRL-7250 -0.106% | HEK293 -3.14% | HaCat 2.3% | KB-3-1 7.5% | NIH3T3

Reference: PubChem BioAssay (NCATS)
